Results: PubChem BioAssay (Tox21)
A number with no mark means an inactive call. Calls of active or inactive are those of the source. Calls follow the shape of the dose curve; as a rule, active = well fitted curve in the direction sought with a large enough effect in the repeat runs; inconclusive = weak or mixed curves; inactive = flat fitted curve, though single readings scatter.

experiment: qHTS assay to test for compound auto fluorescence at 590 nm (red) in HepG2 cell free culture (AID 720684); conditions: cell-free medium autofluorescence, red 540/590 nm; series mostly up to 46 µM
In short: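 Plate contents were MEM with 10% FBS plus test compound or DMSO, no cells. Fluorescence was recorded with 540 nm excitation and 590 nm emission.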
% is scaled to controls: 0 for no effect and ±100 for the full control effect.

Row | Compound | outcome | fluorescence, % of Rose Bengal
1 | COc1nc(N)nc2c1ncn2[C@@H]1O[C@H](CO)[C@@H](O)[C@@H]1O | inactive | 
2 | CC(C)(C)NCCNC(C)(C)C | inactive | 
3 | CCSC(=O)N(CC(C)C)CC(C)C | inactive | 
4 | CC1(C)CO[C@@H](CC(=O)O)CN1 | inactive | 
5 | COCCc1ccc(OCC(O)CNC(C)C)cc1 (stereo not given) | inactive | 
6 | O=C1NC(=O)[C@@]2(CCOc3ccc(F)cc32)N1 | inactive | 
7 | N[C@H]1CN(c2c(F)cc3c(=O)c(C(=O)O)cn(C4C[C@H]4F)c3c2Cl)CC12CC2 (stereo not given in full) | inactive | 
8 | CCCCCCCCCCCCN(CCCCCCCCCCCC)CCCCCCCCCCCC | inactive | 
9 | CC(C[N+](C)(C)C)OC(N)=O (stereo not given) | inactive | 
10 | O=C(O)CCCc1ccccc1 | inactive | 
11 | N#Cc1ccc(C2CCCc3cncn32)cc1 (stereo not given) | inactive | 
12 | CCOC(C)(C)C | inactive | 
13 | c1ccc(CC2=NCCN2)cc1 | inactive | 
14 | O=C(O)c1ccccc1OP(=O)(O)O | inactive | 
15 | C=CCS(=O)(=O)O | inactive | 
16 | O=C(O)CCCl | inactive | 
17 | COC(=O)[C@@H](N)Cc1ccc(O)c(O)c1 | inactive | 
18 | NS(=O)(=O)c1cc(C(=O)O)cc(N2CCCC2)c1Oc1ccccc1 | inactive | 
19 | CCOC(=O)c1cccc(N)c1 | inactive | 
20 | CN(C(=O)c1c(O)c2ccccc2n(C)c1=O)c1ccccc1 | inactive | 

Row | Compound | outcome | fluorescence, % of Rose Bengal
21 | CC(=O)c1ccccc1O | inactive | 
22 | CO[Si](CCCOCC1CO1)(OC)OC (stereo not given) | inactive | 
23 | CCCN(CCC)CCc1cccc2c1CC(=O)N2 | inactive | 
24 | NC(=O)COCCN1CCN(C(c2ccccc2)c2ccc(Cl)cc2)CC1 (stereo not given) | inactive | 
25 | NC(=O)Nc1ccccc1 | inactive | 
26 | COc1c(N2C[C@@H]3CCCN[C@@H]3C2)c(F)cc2c(=O)c(C(=O)O)cn(C3CC3)c12 | inactive | 
27 | CCC(=O)OC(C)c1ccccc1 (stereo not given) | inactive | 
28 | CCCc1cc(C(N)=S)ccn1 | inactive | 
29 | CC/C=C\CC/C=C/C(OCC)OCC | inactive | 
30 | CCN1CCC[C@H]1CNC(=O)c1c(O)c(Cl)cc(Cl)c1OC | inactive | 
31 | OC(CCN1CCCCC1)(c1ccccc1)C1CC2C=CC1C2 (stereo not given) | inactive | 
32 | CCCN1CCCC[C@H]1C(=O)Nc1c(C)cccc1C | inactive | 
33 | Nc1cc(=O)[nH]c(N)n1 | inactive | 
34 | CC(C)CNCC(C)C | inactive | 
35 | O=C1CCCCCCCCCCCN1 | inactive | 
36 | COc1ccc2c(c1)c(CC(=O)OCC(=O)O)c(C)n2C(=O)c1ccc(Cl)cc1 | inactive | 
37 | COC(=O)c1c(Cl)c(Cl)c(C(=O)OC)c(Cl)c1Cl | inactive | 
38 | N=C(N)c1ccc(OCCCOc2ccc(C(=N)N)cc2)cc1 | inactive | 
39 | CCCCCCCCCCCCCC=O |  | 0.0058% [at 3.72 µM]
40 | N[C@H](C(=O)O)c1ccc(O)cc1 | inactive | 

experiment: qHTS assay to test for compound auto fluorescence at 460 nm (blue) in HepG2 cell free culture (AID 720685); conditions: Cell-free culture medium, blue autofluorescence 405/460 nm; series mostly up to 46 µM
In short: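 Compound (23 nL) or DMSO pinned into cell-free MEM with 10% FBS; blue fluorescence read at 405/460 nm excitation/emission, expressed as auto-fluorescence equivalency to triamterene.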

Row | Compound | outcome | fluorescence, % of fluorescent control
41 | COc1nc(N)nc2c1ncn2[C@@H]1O[C@H](CO)[C@@H](O)[C@@H]1O | inactive | 
42 | CC(C)(C)NCCNC(C)(C)C | inactive | 
43 | CCSC(=O)N(CC(C)C)CC(C)C | inactive | 
44 | CC1(C)CO[C@@H](CC(=O)O)CN1 | inactive | 
45 | COCCc1ccc(OCC(O)CNC(C)C)cc1 (stereo not given) | inactive | 
46 | O=C1NC(=O)[C@@]2(CCOc3ccc(F)cc32)N1 | inactive | 
47 | N[C@H]1CN(c2c(F)cc3c(=O)c(C(=O)O)cn(C4C[C@H]4F)c3c2Cl)CC12CC2 (stereo not given in full) | inactive | 
48 | CCCCCCCCCCCCN(CCCCCCCCCCCC)CCCCCCCCCCCC | inactive | 
49 | CC(C[N+](C)(C)C)OC(N)=O (stereo not given) | inactive | 
50 | O=C(O)CCCc1ccccc1 | inactive | 
51 | N#Cc1ccc(C2CCCc3cncn32)cc1 (stereo not given) | inactive | 
52 | CCOC(C)(C)C | inactive | 
53 | c1ccc(CC2=NCCN2)cc1 | inactive | 
54 | O=C(O)c1ccccc1OP(=O)(O)O | inactive | 
55 | C=CCS(=O)(=O)O | inactive | 
56 | O=C(O)CCCl | inactive | 
57 | COC(=O)[C@@H](N)Cc1ccc(O)c(O)c1 | inactive | 
58 | NS(=O)(=O)c1cc(C(=O)O)cc(N2CCCC2)c1Oc1ccccc1 | inactive | 
59 | CCOC(=O)c1cccc(N)c1 | inactive | 
60 | CN(C(=O)c1c(O)c2ccccc2n(C)c1=O)c1ccccc1 | inactive | 

Row | Compound | outcome | fluorescence, % of fluorescent control
61 | CC(=O)c1ccccc1O | inactive | 
62 | CO[Si](CCCOCC1CO1)(OC)OC (stereo not given) | inactive | 
63 | CCCN(CCC)CCc1cccc2c1CC(=O)N2 | inactive | 
64 | NC(=O)COCCN1CCN(C(c2ccccc2)c2ccc(Cl)cc2)CC1 (stereo not given) | inactive | 
65 | NC(=O)Nc1ccccc1 | inactive | 
66 | COc1c(N2C[C@@H]3CCCN[C@@H]3C2)c(F)cc2c(=O)c(C(=O)O)cn(C3CC3)c12 | inactive | 
67 | CCC(=O)OC(C)c1ccccc1 (stereo not given) | inactive | 
68 | CCCc1cc(C(N)=S)ccn1 | inactive | 
69 | CC/C=C\CC/C=C/C(OCC)OCC | inactive | 
70 | CCN1CCC[C@H]1CNC(=O)c1c(O)c(Cl)cc(Cl)c1OC | inactive | 
71 | OC(CCN1CCCCC1)(c1ccccc1)C1CC2C=CC1C2 (stereo not given) | inactive | 
72 | CCCN1CCCC[C@H]1C(=O)Nc1c(C)cccc1C | inactive | 
73 | Nc1cc(=O)[nH]c(N)n1 | inactive | 
74 | CC(C)CNCC(C)C | inactive | 
75 | O=C1CCCCCCCCCCCN1 | inactive | 
76 | COc1ccc2c(c1)c(CC(=O)OCC(=O)O)c(C)n2C(=O)c1ccc(Cl)cc1 | inactive | 
77 | COC(=O)c1c(Cl)c(Cl)c(C(=O)OC)c(Cl)c1Cl | inactive | 
78 | N=C(N)c1ccc(OCCCOc2ccc(C(=N)N)cc2)cc1 | inactive | 
79 | CCCCCCCCCCCCCC=O |  | -0.0093% [at 3.72 µM]
80 | N[C@H](C(=O)O)c1ccc(O)cc1 | inactive | 
